This assay in a line: NCI Yeast Anticancer Drug Screen. Data for the sgs1 strain (AID 173).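 Further: 0% = growth of vehicle-only control cultures.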 As to conditions: S. cerevisiae sgs1 mutant, hits give high values. The protocol:
Growth inhibition of yeast strains with defined genetic alterations is measured as a screen for potential anti-cancer activity. Selected strains with alterations in DNA damage repair or cell cycle control were exposed to compounds and growth inhibition was measured relative to vehicle treated controls. The strain used in this assay is sgs1

Compounds without any hit were thinned out: in the full panel of roughly 79,000, 15% have a hit. Values without a mark were called inactive. Activity calls are given as the source filed them. No stated cut-off is given here; in the data, active means growth inhibition above about 70%; inactive means the rest.

`Cc1c(C(=O)C(=O)c2ccccc2)c(C)c(C(=O)C(=O)c2ccccc2)c(C)c1C(=O)C(=O)c1ccccc1`: the growth inhibition reads like this: (at 1.2 µM) 0%; (at 3.7 µM) 0%; (at 11.0 µM) -4%; (at 33.0 µM) -5%; (at 100.0 µM) -13%.

`O=[N+]([O-])C(=C(Sc1ccccc1)Sc1ccccc1)C(Cl)=C(Cl)Cl`: the growth inhibition is 13% (at 1.2 µM); 24% (at 3.7 µM); 58% (at 11.0 µM); 76% (active) (at 33.0 µM); 78% (active) (at 100.0 µM).

Consider `CC(=O)Nc1ccc(SC(C)=O)cc1`, for which the growth inhibition (at 1.2 µM) is -30%; the growth inhibition (at 3.7 µM) is -9%; the growth inhibition (at 11.0 µM) was 10%; the growth inhibition (at 33.0 µM) was 65%; the growth inhibition (at 100.0 µM) is 88% (active).

On to `OC(COc1cccc2ccccc12)CN1CCOCC1` (stereo not given), for which the growth inhibition was 29% (at 1.2 µM); 49% (at 3.7 µM); 61% (at 11.0 µM); 59% (at 33.0 µM); 56% (at 100.0 µM).

In the case of `CCC[CH2][Ge]([CH2]CCC)([CH2]CCC)[O]C(=O)C(OC)c1ccccc1` (stereo not given), the growth inhibition is -1% (at 1.2 µM); 1% (at 3.7 µM); 11% (at 11.0 µM); 71% (active) (at 33.0 µM); 94% (active) (at 100.0 µM).

As to `[N-]=N[N+]#I1OC(C(F)(F)F)(C(F)(F)F)c2ccccc21`, the growth inhibition is, setting by setting: (at 1.2 µM) 41%; (at 3.7 µM) 89% (active); (at 11.0 µM) 98% (active); (at 33.0 µM) 99% (active); (at 100.0 µM) 99% (active).

With `CC(C)=CC(=O)O[C@@H]1CC(C)(C)CC2C3=CCC4[C@]56CC[C@](O)(OC5)C(C)(C)C6CC[C@@]4(C)C3(C)CC[C@]21C(=O)O` (stereo not given in full), the growth inhibition (at 1.2 µM) was -3%; the growth inhibition (at 3.7 µM) was 46%; the growth inhibition (at 11.0 µM) was 83% (active); the growth inhibition (at 33.0 µM) is 95% (active); the growth inhibition (at 100.0 µM) is 95% (active).

Regarding `CC(C)(Br)C(=O)/C=C/c1ccc(Cl)c(Cl)c1`, the growth inhibition was -1% (at 1.2 µM); -3% (at 3.7 µM); 12% (at 11.0 µM); 7% (at 33.0 µM); 17% (at 100.0 µM).

For the origin of these results see PubChem BioAssay (NCI).
